Assay results published in PubChem BioAssay.

Key:
[1] = molecular target: Tumor necrosis factor receptor superfamily member 10B (Homo sapiens) (UniProt O14763); assay: caspase-8 TRAIL sensitization, hit retest, confirmation, cell-based, NB7+caspase-8, with/without TRAIL, luminescence panel (AID 651596); details: NB7 neuroblastoma + caspase-8, TRAIL sensitization, luminescence viability, with TRAIL, mean of runs, at 10 µM, stronger effect = higher value
[2] = as above; details: NB7 neuroblastoma + caspase-8, without TRAIL, luminescence viability, without TRAIL, mean of runs, at 10 µM

Sequence of Tumor necrosis factor receptor superfamily member 10B (Homo sapiens) (O14763 whole entry, looked up): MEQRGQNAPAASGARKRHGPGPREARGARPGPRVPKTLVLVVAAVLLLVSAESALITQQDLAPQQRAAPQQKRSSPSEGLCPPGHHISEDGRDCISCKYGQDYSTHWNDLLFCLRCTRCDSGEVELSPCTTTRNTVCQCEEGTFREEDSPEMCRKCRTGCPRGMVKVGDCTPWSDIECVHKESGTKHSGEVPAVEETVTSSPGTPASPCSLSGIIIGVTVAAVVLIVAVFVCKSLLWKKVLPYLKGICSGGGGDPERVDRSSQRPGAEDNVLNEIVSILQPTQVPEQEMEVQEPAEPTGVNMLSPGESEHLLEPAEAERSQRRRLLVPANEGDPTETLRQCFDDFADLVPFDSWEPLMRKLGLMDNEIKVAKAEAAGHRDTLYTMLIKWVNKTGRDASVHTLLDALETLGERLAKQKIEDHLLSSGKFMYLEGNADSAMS

| SMILES | activity [1] | activity [2] |
| --- | --- | --- |
| CC1(C)N=C(N)N=C(N)N1c1ccc(OCC(=O)Nc2ccccc2)c(Cl)c1 | 78.5% | 82.3% |
| CCOc1ccc(C(=O)Nc2ccc3[nH]ncc3c2)cc1 | 82.6% | 82.7% |
| N/C(Cc1ccc(Cl)c(Cl)c1)=N\OC(=O)c1cccs1 | 49.6% | 39.5% |
| Nc1nn2cc(-c3ccc(Br)cc3)nc2c2ccccc12 | 53.9% | 47.2% |
| O=C(C[C@H]1C/C=C\C[C@H](NC(=O)OCC2c3ccccc3-c3ccccc32)C(=O)OC[C@H](Cc2ccccc2)NC1=O)N[C@H](CO)Cc1ccccc1 | 11.8% | -2.65% |
| COc1ccc(OC)c(S(=O)(=O)Nc2ccc(-c3ccc4nncn4n3)cc2)c1 | 57.5% | 59.3% |
| COc1cc2nc(N3CCNCC3)nc(N)c2cc1OC | 27.5% | 0.125% |
| CC1=NN(c2nc(N)nc(/C(C#N)=C/c3ccc([N+](=O)[O-])o3)n2)C(C)(C)C1 | 58.1% | 98.6% |
| COc1ccc(NC(=O)c2cc([N+](=O)[O-])ccc2O)cc1 | 89.8% | 88.2% |
| CC(C)CC(N)c1csc(NC(=O)c2cc(C(C)(C)C)nn2Cc2ccccc2)n1 (stereo unspecified) | 70% | 92.4% |
| Cc1ccc(-c2cc3onc(-c4ccccc4)c3c(=O)n2C)cc1 | 75% | 72.3% |
| COCCN(C(=O)COC(=O)c1c(NC(C)=O)sc(C)c1C)c1c(N)n(Cc2ccccc2)c(=O)[nH]c1=O | 58.8% | 65.8% |
| Cc1cc(/C(N)=N/OC(=O)c2ccccc2Cl)no1 | 63.5% | 68.1% |
| CC(C)(C)OC(=O)NCCCCCNC(=O)c1[nH]cnc1C(=O)Nc1cc(Br)ccc1F | 78.2% | 63.6% |
| COc1ccc2oc(-c3ccc(NC(=O)c4ccc(N5CCOCC5)c([N+](=O)[O-])c4)cc3)nc2c1 | 52% | 24.4% |
| CC(C)(C)c1csc(NC(=O)Nc2ccccc2)n1 | 41.3% | 50% |
| Cc1cc2nc(N3C(=O)CNC3=S)sc2cc1C | 67.8% | 64.7% |
| CCN1CCN(Cc2ccc(NC(=O)c3cc(NC(=O)C(=O)c4c[nH]c5ccccc45)cc(OC)c3)cc2C(F)(F)F)CC1 | 82.2% | 77.7% |
| Cc1nc2c(-c3ccc(F)cc3)cnn2c(N)c1-c1ccccc1 | 88.4% | 86.9% |
| Nc1nc(CCl)nc(N(c2ccccc2)c2ccccc2)n1 | 99.3% | 98.7% |
| CCC1CCCCN1c1ccc([N+](=O)[O-])cc1/C=N/NC(=O)Cn1c2ccccc2c(=O)c2ccccc21 (stereo unspecified) | 60.3% | 66.7% |
| Cc1ccccc1C(=O)O/N=C(\N)c1ccncc1 | 61.6% | 76.3% |
| Cc1ccc(S(=O)(=O)N2C[C@H]3[C@H]4C(=O)N(C5CCCCC5)C(=O)[C@H]4CC(=O)[C@H]3[C@@H]2c2cccc3ccccc23)cc1 | -8.53% | -13.6% |
